Source: PubChem BioAssay (National Center for Advancing Translational Sciences (NCATS))
A selection: hits, their analogues and other compounds. The true share with any hit is near 18%.
TDP1 cell noCPT: qHTS for Inhibitors of human tyrosyl-DNA phosphodiesterase 1 (TDP1): qHTS in cells in absence of CPT; DT40 Tdp1-/- hTDP1 cells, no CPT, ATP luminescence, 48 h; Potency, µM (series often up to 46.2 µM), actives largely listed as inhibitors; actives 15% (n = 420,000); also: nearly all actives have a fitted effect of over 55% in size
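Luminescent ATP content (CellTiter-Glo) served as the growth readout. Knockout chicken DT40 cells expressing human TDP1 were exposed to compounds without camptothecin for a minimum 48 hr at 37 °C.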
CtBP-E1A inh: blocks the CtBP interaction with E1A; AlphaScreen GST-E1A/His-CtBP binding, 1536-well; hits give low values; activity change, % (test concentration not listed); actives 0.49% (n = 340,000); AID 651724; in the data active = activity change below about -65%; inconclusive = mostly about -30% to -63%
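Protein mix (5X: 125 nM each GST-E1A, His-CtBP) was incubated with pinned compound 2 h at 37 deg C in dark, in 50 mM Tris pH 8.0 buffer with 300 mM NaCl. Glutathione donor and nickel acceptor beads followed; AlphaScreen signal read after 1 h.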
Six1-Eya2 blk: Six1/Eya2 interaction inhibition; Q15475+O00167; AlphaScreen GST-Six1/His-Eya2 binding, biochemical; hits give low values; activity change, % (test concentration not listed); actives 0.56% (n = 360,000); AID 651725; in the data active = activity change below about -65%; inconclusive = mostly about -30% to -63%
Target sequence (O00167 whole entry, looked up): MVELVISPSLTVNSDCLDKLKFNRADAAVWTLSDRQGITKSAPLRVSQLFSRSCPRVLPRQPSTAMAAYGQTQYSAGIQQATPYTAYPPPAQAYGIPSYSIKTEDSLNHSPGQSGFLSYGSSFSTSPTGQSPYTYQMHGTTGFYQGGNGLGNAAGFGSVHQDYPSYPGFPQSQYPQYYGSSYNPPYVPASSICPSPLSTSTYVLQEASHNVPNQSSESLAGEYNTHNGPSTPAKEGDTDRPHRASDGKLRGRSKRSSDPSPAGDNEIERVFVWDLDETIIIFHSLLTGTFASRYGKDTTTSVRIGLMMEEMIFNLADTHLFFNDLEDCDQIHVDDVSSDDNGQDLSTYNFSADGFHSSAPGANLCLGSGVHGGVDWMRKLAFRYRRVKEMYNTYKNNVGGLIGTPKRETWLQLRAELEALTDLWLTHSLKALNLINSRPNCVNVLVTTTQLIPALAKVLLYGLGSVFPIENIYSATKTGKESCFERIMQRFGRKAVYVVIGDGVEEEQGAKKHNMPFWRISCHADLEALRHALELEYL
Target sequence (Q15475 whole entry, looked up): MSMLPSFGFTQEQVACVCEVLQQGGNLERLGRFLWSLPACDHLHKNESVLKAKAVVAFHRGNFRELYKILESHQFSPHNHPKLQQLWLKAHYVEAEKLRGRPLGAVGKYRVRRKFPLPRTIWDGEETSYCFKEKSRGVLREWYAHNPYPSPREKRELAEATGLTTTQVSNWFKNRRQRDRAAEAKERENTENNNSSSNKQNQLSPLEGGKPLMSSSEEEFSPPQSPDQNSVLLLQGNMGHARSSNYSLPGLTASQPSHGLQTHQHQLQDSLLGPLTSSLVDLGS
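Six1/Eya2 binding was read as AlphaScreen signal after compounds were pinned into GST-Six1 plus His-tagged Eya2 (5X stock 250/500 nM) in pH 8.0 Tris/NaCl/TCEP buffer, beads added, then incubated 1 h, 37 C, dark.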
IL-1B inflam inh: inhibitors of inflammasome signaling (IL-1 beta secretion); THP-1 LPS/ATP IL-1B secretion, AlphaLISA, 16 h; hits give low values; activity change, % at 57.5 µM; actives 4.7% (n = 360,000); in the data active = activity change below about -50%; inconclusive = mostly about -30% to -49%
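Secreted IL-1B measured by AlphaLISA bead assay after 16 h compound exposure of THP-1 cells; compounds (final up to 57.5 uM) added 1 h before LPS (250 ng/mL) and ATP (1.25 mM) stimulation; lower signal means less secretion.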
TDP1 cell CPT: DT40-hTDP1 cell growth loss with CPT; chicken DT40 Tdp1-/-;hTDP1 cells + 20 nM CPT, ATP luminescence, 48 h; Potency, µM (titrated, usually from 46.2 µM), hits mostly inhibitors; actives 12% (n = 420,000); also: nearly all actives have a fitted effect of over 55% in size
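Cell growth measured by CellTiter-Glo luminescence after a minimum 48 h, 37 C compound exposure with 20 nM CPT in Tdp1-knockout DT40 cells stably expressing hTDP1, seeded 400/well; qHTS titration format.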
TDP1 block: TDP1 (human) enzyme inhibition. Q9NUW8. Potency, µM (series often up to 130 µM), hits mostly inhibitors. recombinant TDP1, AlphaScreen DNA substrate cleavage. actives 0.28% (n = 350,000); also: nearly all actives have a fitted effect of over 40% in size
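Compounds were preincubated with Tdp1 (1 nM final) for 15 min at room temperature before substrate (15 nM final) started a 5 min reaction; beads (10 ug/ml final) were then added for 10 min before AlphaScreen detection.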
Large screens that a line does not name were inactive; ! = not confirmed by another sample. Unless noted, calls follow the shape of the dose curve; as a rule, active = well fitted curve in the direction sought with a large enough effect; inconclusive = small, poorly fitted or top-dose-only effect, or another doubt; inactive = no such curve, though single readings can be large; an effect the other way counts as inactive or inconclusive.

CC(=O)NCCc1c[nH]c2ccccc12	TDP1 cell noCPT inconclusive
CP(=O)(Nc1ccccc1)C(Cl)(Cl)Cl (centres undefined)	none
Cc1oc2ccc(OC(=O)N3CCOCC3)cc2c1C(=O)OC(C)C	TDP1 cell noCPT 26µM, TDP1 cell CPT inconclusive
Cc1ccc(-c2nn3c(C)nnc3c3ccccc23)cc1S(=O)(=O)NCCO	TDP1 cell noCPT 21µM!, TDP1 cell CPT inconclusive
CCC1(C)OC(c2ccccc2)=C/C(=C/C=C2C(=O)NC(=O)NC2=O)O1 (centres undefined)	TDP1 cell noCPT inconclusive, TDP1 cell CPT inconclusive (no result: CtBP-E1A inh)
FC(F)(F)c1nc(N2CCN(c3ccccc3)CC2)nc2c1CCCCC2	TDP1 cell noCPT 18µM, TDP1 cell CPT inconclusive
CNCCCN1c2ccccc2CCc2ccccc21	TDP1 cell noCPT 25.9µM, IL-1B inflam inh -58.4, TDP1 cell CPT inconclusive
C=CCn1c(O)c(C(CC)=NCc2ccco2)c(=O)[nH]c1=O	none (no result: TDP1 block)
CC12CCC3C(CC=C4CC(O)CCC43C)C1CC(=CN1CCOCC1)C2=O (centres undefined)	none (no result: TDP1 block)
Cn1cccc1/C=C1\C(=O)NC(=O)N(CCC2=CCCCC2)C1=O	TDP1 cell noCPT 13µM, TDP1 cell CPT 16µM
CNC(C(=O)c1ccccc1)C(OC)c1cccc([N+](=O)[O-])c1 (centres undefined)	none
O=C(NC1CCCCC1)Oc1cc2oc(=O)sc2cc1Cl	TDP1 cell noCPT 15µM
CCCCn1c(O)c(C(CC)=NC(C)c2ccccc2)c(=O)[nH]c1=O (centres undefined)	TDP1 cell noCPT 26µM, TDP1 cell CPT inconclusive
COC(=O)C1=C(c2ccc(C(C)=O)cc2)C[C@@H]2CC[C@H]1N2C(=O)NCc1ccc(C(F)(F)F)cc1	TDP1 cell noCPT inconclusive, TDP1 cell CPT inconclusive (no result: CtBP-E1A inh)
CCC(=O)OC1CCC2C3CCc4cc(O)ccc4C3CC[C@]12C (some centres undefined)	TDP1 cell noCPT 21µM, TDP1 cell CPT 21µM (no result: CtBP-E1A inh, Six1-Eya2 blk, IL-1B inflam inh)
CC(C)NC(=O)N1CCC2(CCNCC2)CC1	none (no result: CtBP-E1A inh, Six1-Eya2 blk, IL-1B inflam inh, TDP1 block)
CC(C)N1CCOC(c2ccc(O)c(O)c2)C1 (centres undefined)	TDP1 cell CPT inconclusive (no result: TDP1 block)
CN1C(=O)C(=Cc2ccccc2OCCOc2ccc([N+](=O)[O-])cc2)C(=O)N(C)C1=O	TDP1 cell noCPT 23.1µM, TDP1 cell CPT inconclusive
O=S1(=O)N(Cc2ccccc2Cl)CCCN1Cc1ccccc1Cl	TDP1 cell noCPT inconclusive, TDP1 cell CPT 16.4µM (no result: CtBP-E1A inh, Six1-Eya2 blk, IL-1B inflam inh)
COc1ccc(C2CN(C)CC2C(=O)c2ccc(F)cc2)cc1Cl (centres undefined)	TDP1 cell noCPT 20.6µM, IL-1B inflam inh -57.9
Cc1cnc2c(C(=O)O)c(Cl)ccc2c1	none (no result: TDP1 cell noCPT, CtBP-E1A inh, Six1-Eya2 blk, IL-1B inflam inh, TDP1 cell CPT)
CCc1nnc(NS(=O)(=O)c2ccc(N=Cc3c(O)n(-c4ccc(Cl)cc4)c(=O)[nH]c3=O)cc2)s1	TDP1 cell noCPT inconclusive, TDP1 cell CPT inconclusive
O=c1[nH]c(=S)n(-c2ccccc2F)c(O)c1C=NCCN1CCNCC1	none (no result: CtBP-E1A inh, TDP1 block)
Oc1c(Br)cc(Br)cc1CN1CCN(Cc2ccccc2)CC1	TDP1 cell noCPT inconclusive, Six1-Eya2 blk inconclusive, TDP1 cell CPT inconclusive
COc1ccc(CNS(=O)(=O)c2cc3c(cc2C)N(C)CCO3)cc1	TDP1 cell noCPT 15µM, TDP1 cell CPT inconclusive
COc1c(C)cc(C(=O)C2CCCN(Cc3cccc(O)c3)C2)cc1C (centres undefined)	TDP1 cell noCPT inconclusive, TDP1 cell CPT inconclusive (no result: TDP1 block)
COc1ccc2cc(C(=O)C3CCCN(C4CCOCC4)C3)ccc2c1 (centres undefined)	TDP1 cell noCPT 13µM, TDP1 cell CPT 21µM
COc1ccc(-n2nnnc2C(c2ccccc2)N2CCC3(CC2)C(=O)NCN3c2ccccc2)cc1 (centres undefined)	TDP1 cell noCPT inconclusive, IL-1B inflam inh -59, TDP1 cell CPT inconclusive (no result: TDP1 block)
